Most compounds without a hit are left out; they make up all but 8.3% or so of the library.
VP16 counter – VP16 counterscreen qHTS for inhibitors of ROR gamma transcriptional activity; Drosophila S2 Gal4-VP16 UAS-luciferase, luminescence, 20 h; Potency, µM (highest dose often 53.6 µM), inactives show at the top dose activity, negative = inhibition, actives largely listed as inhibitors; 3.5% of 310,000 active;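 also: Gal4-VP16 expression switched on by copper sulfate through the metallothionein promoter; potency is read from the fitted curve at half-maximal effect; % is scaled to controls: 0 for no effect and ±100 for the full control effect; nearly all actives have a fitted effect of over 50% in size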
RORgamma inh – qHTS for inhibitors of ROR gamma transcriptional activity; Drosophila S2 Gal4-RORgamma UAS-luciferase reporter, 20 h; Potency, µM (doses to about 53.6 µM), for inactives: at the highest dose activity change, negative = inhibition, usual class: inhibitors; 5.4% of 310,000 active; AID 2551, 2010; also: potency is read from the fitted curve at half-maximal effect; % is scaled to controls: 0 for no effect and ±100 for the full control effect; nearly all actives have a fitted effect of over 60% in size
Target sequence (P51450 whole entry, looked up, the tested form may be a part): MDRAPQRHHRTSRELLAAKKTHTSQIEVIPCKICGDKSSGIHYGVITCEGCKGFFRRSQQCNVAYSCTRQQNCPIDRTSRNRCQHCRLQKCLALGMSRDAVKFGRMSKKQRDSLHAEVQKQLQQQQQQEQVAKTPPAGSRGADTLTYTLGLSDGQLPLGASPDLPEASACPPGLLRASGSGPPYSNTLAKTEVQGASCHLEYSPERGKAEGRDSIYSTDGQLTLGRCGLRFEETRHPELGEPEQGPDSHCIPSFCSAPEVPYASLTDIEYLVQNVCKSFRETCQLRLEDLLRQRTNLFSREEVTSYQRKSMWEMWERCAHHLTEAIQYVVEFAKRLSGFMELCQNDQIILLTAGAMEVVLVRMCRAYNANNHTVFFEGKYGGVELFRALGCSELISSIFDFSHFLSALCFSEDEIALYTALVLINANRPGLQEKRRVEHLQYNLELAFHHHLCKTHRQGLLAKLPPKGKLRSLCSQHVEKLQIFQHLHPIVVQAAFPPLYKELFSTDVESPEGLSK
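Read-out: Photinus luciferase luminescence; inhibitors lower reporter signal. Insect Schneider cells with Gal4-ROR gamma fusion under metallothionein promoter, UAS reporter; 700 uM final copper sulfate induction, 20 hr, ambient temperature.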
Giardia kill – Small Molecules that selectively kill Giardia lamblia: qHTS | AID 540267, 2011 | Giardia lamblia trophozoite viability | 0.15% of 340,000 active | activity change, % at 7.66 µM, hits read low; in the data active = activity change below about -80%; inconclusive = between about -30% and that limit;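 also: parasites exposed to compound for two days anaerobically before the ATP read; % is scaled to controls: 0 for no effect and ±100 for the full control effect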
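Trophozoites 100 cells/well + cpd; 48 hrs, 37 deg C, anaerobic. ATPLite 1-Step added, 15-30 min RT, luminescence read (ATP-based viability).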
SW480 rerep – A quantitative high throughput screen for small molecules that induce DNA re-replication in SW480 colon adenocarcinoma cells | SW480 DNA re-replication, Hoechst DNA content imaging, 48 h | Potency, µM (titrated, usually from 46.1 µM), inactives show top-dose re-replication activation, hits mostly activators | 1.8% of 340,000 active; also: potency is read from the fitted curve at half-maximal effect; % of control where 0% means no effect; nearly all actives have a fitted effect of over 55% in size
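DNA re-replication was detected as more nuclei of elevated Hoechst intensity after 48 hr exposure to compound (23 nL pinned per well of 250 cells).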
BCR signal inh – qHTS Assay to Find Inhibitors of Chronic Active B-Cell Receptor Signaling | ABC-DLBCL IkBa-CBG/CBR reporter, luminescence ratio, 4 h | Potency, µM (top dose mostly 46.1 µM), for the others: at the top dose activity change, negative = inhibition, most hits filed as inhibitors | 0.05% of 340,000 active; active = well fitted inhibition curve with a large enough effect in the signal ratio, with a control signal flat, not every such curve was filed as active; inconclusive = small, poorly fitted or top-dose-only effect, or effect the other way, or a change in a side signal; the % refers to the signal ratio;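 also: potency is read from the fitted curve at half-maximal effect; plate controls were basal doxycycline-induced cells for no effect and cells given 10 µM MG132 for full effect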
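Cell line TMD8 (human ABC DLBCL), stably expressing tet-inducible CBG68-IkBa fusion and CBR; IMDM/0.5% FBS; cpd up to 46 uM; dox induction, 4 h, 37C/5% CO2; dual luminescence; green/red ratio; MG132 control.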
MCF10A rerep – A quantitative high throughput screen for small molecules that induce DNA re-replication in MCF 10a normal breast cells. 2.9% of 350,000 active. MCF 10A DNA re-replication, Hoechst nuclear intensity, 48 h. Potency, µM (series often up to 46.1 µM), inactives show at the top dose activity, positive = re-replication, most hits filed as activators; also: potency is read from the fitted curve at half-maximal effect; % of control where 0% means no effect; nearly all actives have a fitted effect of over 50% in size
* hit, by the source's call; u = inconclusive; x = no result given; ! = a repeat was not active; [ ] = another dose, or the depositor's remark. Unless noted, calls follow the shape of the dose curve; as a rule, active = well fitted curve in the direction sought with a large enough effect; inconclusive = small, poorly fitted or top-dose-only effect, or another doubt; inactive = no such curve, though single readings can be large; an effect the other way counts as inactive or inconclusive.

SMILES	VP16 counter	RORgamma inh	Giardia kill	SW480 rerep	BCR signal inh	MCF10A rerep
N#C/C(=C(/O)COC(=O)c1cccnc1Cl)c1nc2ccccc2[nH]1	u	7.9µM*	6	-7%	-2%	12%
Cc1ccccc1CC1S/C(=N/N=C/c2ccco2)NC1=O (centres undefined)	2µM*	0.45µM*	x	x	u	x
COc1ccc(S(=O)(=O)Nc2ccccc2C(=O)NCc2cccnc2)cc1	15%	10%	-23	u	-2%	u
CCOc1ccc(-c2c(C(=O)N/N=C/c3ccco3)nnn2-c2nonc2N)cc1	u	u	1	-19%	6%	1%
COc1cc(NC(=O)C2CC(=O)N(Cc3ccco3)C2)c(OC)cc1Cl (centres undefined)	x	x	2	-6%	-6%	-2%
Cc1cc(C2=NNC(=NC3CC3)SC2)c(C)n1-c1ccccc1	6.3µM*	2.5µM*	u	u	-4%	-6%
O=C(NCc1nc2ccccc2[nH]1)c1ccc([N+](=O)[O-])cc1	-6%[10 µM]	-10%	-9	-12%	10%	-1%
CC(C)(C)CC(C)(C)c1ccc(O)c(-n2nc3ccccc3n2)c1	-5%	-8%	x	2%	x	27µM*
CC1=CC(C)(C)NC(=S)N1c1ccc([N+](=O)[O-])cc1	x	x	14	-10%	x	-25%
COC(=O)C1=C(C)N(C)C(=S)NC1c1ccc(OC)cc1OC (centres undefined)	u	16µM*	-3	-12%	-2%	0%
CCCCCCSc1cccc(-c2nc3cc(C)ccn3c2NC2CCCCC2)c1	x	x	-1	u	3%	u
COc1ccc(OC)c(C(=O)CN2CCN(S(=O)(=O)c3ccc(Br)cc3)CC2)c1	u	u	3	u	u	23µM*
O=C(CCSc1ccccc1)Nc1nnc(-c2cccs2)o1	10µM*	4.5µM*	12	-17%	-1%	-2%
O=C(Nc1nc2ccccc2[nH]1)c1cccs1	13µM*	5µM*	-13	3%	u	15%
COc1ccccc1NC(=O)CC1S/C(=N/N=C2\CCCc3ccccc32)NC1=O (centres undefined)	6%	8%	4	17%	u	u
CC(C)CC1NC(=O)N(CC(=O)Nc2cc([N+](=O)[O-])ccc2F)C1=O (centres undefined)	x	x	4	-1%	-4%	7%
Cc1cccc(C)c1OCC(=O)Nc1ccc2c(c1)OCCO2	2.2µM*	-37%	1	80%	u	15µM*
N=c1c(C(=O)NCc2ccco2)cc2c(=O)n3ccccc3nc2n1Cc1ccc(Cl)cc1	9%	-1%	17	9.2µM*	0%	2.3µM*
Cc1ccc(S(=O)(=O)CCC(=O)N2CCN(c3ccc([N+](=O)[O-])cc3)CC2)cc1	u	u	1	u	u	19%
CN(C)C(=O)C(Sc1ccc(S(=O)(=O)N2CCCC2)cn1)c1ccccc1 (centres undefined)	x	x	-19	-7%	-2%	4%
Cc1ccc(F)cc1NC(=S)NCCc1ccccc1	-92%	u	0	u	4%	47%
COc1cc(/C=N/NC(=O)c2[nH]nc3c2CCc2ccccc2-3)ccc1O	-23%	6%	0	u	21µM*	u
NS(=O)(=O)c1ccc(CNC(=S)Nc2ccc(F)c(Cl)c2)cc1	u	42%	-10	-2%	-21%	-6%
Cc1cc(C)c2cc(C#N)c(SCC(=O)Nc3ccc4c(c3)OCO4)nc2c1	-6%	-2%	7	1%	-6%	7%
N#Cc1c(C(F)(F)F)cc(-c2ccc(Cl)cc2)[nH]c1=O	1%	u	-2	u	u	4.6µM*

High-throughput results deposited in PubChem by National Center for Advancing Translational Sciences (NCATS).
